Screening data deposited in PubChem BioAssay by National Center for Advancing Translational Sciences (NCATS).
aSyn rescue: inhibitors of alpha-synuclein toxicity in yeast. Yeast expressing alpha-synuclein, growth rescue, BacTiter-Glo, 24 h. Potency, µM (doses to about 46.1 µM), for inactives: at the highest dose growth rescue (activation), actives largely listed as activators. 0.14% of 370,000 active; also: % of control where 0% means no effect; nearly all actives have a fitted effect of over 65% in size
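Readout is rescue of growth in alpha-synuclein-expressing yeast, so inhibitors of toxicity appear as activators. Growth after 24 hr at 30 deg C in galactose medium is quantified by luminescence.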
TDP43 rescue: rescues yeast growth from TDP-43 toxicity; TDP-43 expressing yeast growth rescue, BacTiter-Glo, 24 h; Potency, µM (top dose mostly 46.1 µM), inactives show top-dose growth rescue (activation), usual class: activators; 1.8% of 410,000 active; also: % of control where 0% means no effect; nearly all actives have a fitted effect of over 50% in size
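Cell-based yeast growth screen: TDP-43 expression induced in galactose, inoculum OD600=0.02 after raffinose pregrowth to mid-log. Read-out BacTiter-Glo luminescence at 24 hr, 30 deg C; inhibition of toxicity seen as signal increase.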
Abeta yeast res: restores growth of yeast expressing A-beta42 peptide; 0.063% of 410,000 active; Potency, µM (highest dose often 46.1 µM), hits mostly activators; yeast expressing A-beta42, growth rescue, OD600, 48 h; response scale: 0% DMSO, 100% iron-clioquinol control; AID 1347071; also: nearly all actives have a fitted effect of over 55% in size
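Yeast growth medium received pinned compounds, then yeast cells expressing toxic A-beta were added; plates incubated at 30 C for 48 hr. Growth read as absorbance at 600 nm, normalized to DMSO and equimolar FeCl3 plus clioquinol controls.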
FUS yeast rescue: rescues growth of FUS-expressing yeast; AID 1347120; 0.24% of 390,000 active; Potency, µM (doses to about 76.6 µM), usual class: activators; S. cerevisiae FUS-expressing, growth rescue, OD600, 24 h;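 also: plate controls were DMSO vehicle for no effect and reference control for full effect; nearly all actives have a fitted effect of over 55% in size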
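Absorbance at 600 nm, taken 24hr after compound addition, measured rescue of FUS-yeast growth at 30C. Induction used 2% galactose with seeding at OD 0.005. Controls: CP55940 from 92uM final, DMSO only.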
* hit, by the source's call; i = inactive; ? = inconclusive; / = not tested or not shown; [ ] = dose if it differs, or a comment. This is a sample that favours compounds with a hit; in the whole collection about 2.1% have one here. Calls follow the shape of the dose curve; as a rule, active = well fitted curve in the direction sought with a large enough effect; inconclusive = small, poorly fitted or top-dose-only effect, or another doubt; inactive = no such curve, though single readings can be large; an effect the other way counts as inactive or inconclusive. Potency is read from the fitted curve at half-maximal effect.

SMILES	aSyn rescue	TDP43 rescue	Abeta yeast res	FUS yeast rescue
CCOC(=O)C1=C(C)OC(=Cc2ccccc2)C1=O	-1%	0%	i	i
Cc1ccc(/C(N)=N/OC(=O)N2CCOCC2)cc1	-12%	8%	i	i
CCOC(=O)c1c(C)[nH]c(O)c1C=Nc1ccc(C(F)(F)F)cc1	-6%	3.2µM*	i	i
CC1CCN(S(=O)(=O)c2ccc(C(=O)OC(C)C(=O)N(C)C3CCCCC3)cc2)CC1 (stereo not drawn)	-6%	-19%	i	i
CN(C)/[N+]([O-])=N/Oc1cc(F)c([N+](=O)[O-])cc1[N+](=O)[O-]	-23%	/	/	/
Cc1ccc(Nc2ncnc3c2nc2n3CCCC2)c(Br)c1	/	18µM*	i	i
CCOc1ccc(CCN2C(=S)N([C@@H](CC(C)C)CN3CCC[C@@H]3CN3C(=S)NC[C@@H]3Cc3ccccc3)C[C@@H]2Cc2ccc(O)cc2)cc1	-40%	1%	i	28µM*
COc1cccc(CNC(=O)CSc2ccc(-c3sc(-c4ccccc4)nc3C)nn2)c1	/	?	i	i
Cc1ccc2oc(-c3cccc(NC(=O)c4ccc(N5CCC(C)CC5)c([N+](=O)[O-])c4)c3)nc2c1	/	15%	i	i
CCOc1ccc(-n2c(=O)c3c(C)c(C)sc3n(CC(=O)Nc3ccc(CC)cc3)c2=O)cc1	/	1%	i	i
COC(=O)c1ccc(COC(=O)CCS(=O)(=O)c2ccc(C)cc2)cc1	1%	-9%	i	i
Cn1c(SCc2cccc(C(F)(F)F)c2)nnc1-c1ccco1	17%	20µM*	i	i
CCCOc1ccc(-c2nc3ccccc3c(=O)o2)cc1	2%	10%	i	i
FC(F)(F)c1ccccc1Cn1ccc2ccc(-c3ccc4ccn(Cc5ccccc5C(F)(F)F)c4c3)cc21	/	/	/	i
O=C(c1ccccc1F)N1CCN(c2cnn(-c3cccc(Cl)c3)c(=O)c2Cl)CC1	-3%	20µM*	i	i
Cc1ccc2c(c1)-c1onc(C(=O)N3CCN(c4cccc(C)c4C)CC3)c1CO2	3%	4%	i	i
O=C(NNC1=C(C(=O)C(F)(F)F)CCC1)c1ccccc1O	-9%	-18%	i	i
COc1cc2ncc(S(=O)(=O)c3ccccc3)c(N3CCCC(C)C3)c2cc1OC (stereo not drawn)	-1%	28µM*	i	?
O=C(Nc1ccccc1Cc1ccccc1)c1ccccc1F	-4%	?	2.5µM*	i
CC(C)(C)c1ccc(NC(=S)NCc2cccs2)cc1	-9%	13µM*	i	i
CCN(CC)C(=O)CSc1nc2ccc(NC(=O)CSc3nnc(N)s3)cc2s1	0%	-5%	i	10µM*
O=C(c1ccc(N2CCCC2=O)cc1)N1CCN(c2ccccc2O)CC1	-1%	9%	i	i
c1coc(CN(Cc2ccco2)c2ncnc3c2oc2ccccc23)c1	1%	20µM*	i	?
N#Cc1ccccc1NC(=O)COC(=O)c1cccs1	-7%	10µM*	i	i
CCCCOC(=O)Nc1cccc(C(C)=O)c1	0%	11µM*	i	i
SMILES	aSyn rescue	TDP43 rescue	Abeta yeast res	FUS yeast rescue
CC(=O)Nc1c(C(=O)c2ccccc2)oc2ccccc12	/	7.9µM*	i	i
COc1ccc(-n2nc(C(=O)Nc3cc(C)ccn3)c3c4ccccc4n(C)c3c2=O)cc1Cl	/	5%	i	i
COc1cccc(-c2nc(-c3ccc(-c4ccccc4)nc3OC)no2)c1	/	6%	i	i
Cc1ccc(C(=O)NC2CCCc3ccccc32)cc1[N+](=O)[O-] (stereo not drawn)	7%	10µM*	i	i
O=C1N=C(N2CCCCC2)S/C1=C\c1ccc(Cl)cc1	3%	27%	i	i
O=C(CC(=O)c1ccccc1)c1ccccc1	6%	-18%	i	/
COc1cc(NC(=O)Cn2nc(C(F)(F)F)c3c2CCCC3)c(OC)cc1Cl	/	9%	i	i
O=C(Nc1nc(-c2ccncc2)cs1)c1ccco1	-8%	-17%	i	?
CCOC(=O)N1CCN(C(=O)C[C@H]2C[C@@]3(C(=O)OC)C(=C[C@H](C(C)C)O[C@@H]3C3CC3)N(CCC3=CCCCC3)C2=O)CC1	/	/	/	13µM*
Cc1ccc(Sc2ccc(/C=N/O)cc2[N+](=O)[O-])cc1	1%	?	i	i
COc1ccc(C2=CC(=O)OC3(CCCC3)O2)cc1	0%	16µM*	i	i
COc1ccc(C(=O)/C=C/C(=O)N(Cc2ccccc2)C(C(=O)NC2CCCCC2)c2ccncc2)c(O)c1 (stereo not drawn)	12%	17%	i	/
COc1ccc(-c2nc(Cn3c(SCc4ccccc4F)nc4cccnc43)c(C)o2)cc1	/	32µM*	i	i
COc1ccc(C(=O)NCC2OCCc3ccccc32)c(O)c1 (stereo not drawn)	-12%	14µM*	i	i
CN(Cc1nc2ccccc2c(=O)[nH]1)C(=O)c1ccccc1OCc1ccc(Cl)cc1	13%	20µM*	i	i
Cn1nc([N+](=O)[O-])nc1S(C)(=O)=O	-11%	20%	i	i
COC(=O)c1ccc(/C=C/C(=O)c2ccc(OC)cc2)cc1	1%	-5%	i	i
CCCCN=Cc1sc2ccc(OCC)cc2c1O	5%	16µM*	i	i
CCOC(=O)[C@]12CCCC3=C1N(CCC3)C(=O)[C@@H](CC(=O)N1CCC(c3ccccc3)CC1)C2	/	/	/	i
Cn1nc(-c2ccc(OCC(=O)Nc3ccccc3)cc2)c2ccccc2c1=O	/	16µM*	i	i
Cc1ccc(NC(=O)C2CCCN2S(=O)(=O)c2ccc3c(c2)C(C)(C)C(=O)N3C)cc1 (stereo not drawn)	/	23%	i	i
Cc1ccc(-c2nc3cnccn3c2Nc2ccccc2)o1	20µM*	35µM*	i	i
Cc1cccc(Cn2c(-c3cccs3)nc3ccccc32)c1	-31%	19%	i	i
CCOc1cc(-c2nc(-c3ccc(-c4ccc(OC)cc4)nc3OC)no2)cc(OCC)c1OCC	/	14%	i	i
CCC1CCc2sc(C(=O)N(C)CC(=O)Nc3ccc(OC)cc3)cc2C1 (stereo not drawn)	24%	11µM*	i	i
SMILES	aSyn rescue	TDP43 rescue	Abeta yeast res	FUS yeast rescue
COc1cccc(NC(=O)Cn2c(=O)n(-c3ccc(C)cc3)c(=O)c3ccc(C(=O)NCc4ccco4)cc32)c1	/	-7%	i	i
CCc1ccccc1Nc1nn2c(=O)c3ccc(C(=O)NCCC4=CCCCC4)cc3nc2s1	-5%	8%	i	i
CCN(CC)C(=O)N1CCN(/[N+]([O-])=N/Oc2ccc([N+](=O)[O-])cc2[N+](=O)[O-])CC1	-58%	/	/	/
Brc1cccc(-c2nnc(SCc3ccon3)n2-c2ccccc2)c1	14%	18µM*	i	i
Cc1ccc(N2C(=O)c3cccc([N+](=O)[O-])c3C2=O)cc1C	11%	13µM*	i	i
CCCc1ccc(OCC(=O)O)cc1	0%	-10%	i	i
